# Source: PubChem BioAssay
# G9a inh = G9a (human) methyltransferase inhibition. hit rate 8.8% among 350,000. Potency, µM (top dose mostly 102 µM), inactives show top-dose activity, negative = inhibition, usual class: inhibitors. G9a H3K9 monomethylation, AlphaScreen, 2 h. Q96KQ7; note: % is set by controls: 0 for no effect and ±100 for the full control effect; nearly all actives have a fitted effect of over 75% in size
#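 AlphaScreen read-out: biotin-H3K9 peptide (500 nM) methylation by 20 nM enzyme with 20 uM SAM, 2 h at room temperature after 15 min compound preincubation; anti-monomethyl H3K9 antibody plus donor/acceptor beads, 10 min dark.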
# PLK1 PBD inh = inhibitors of human PLK1 polo-box domain binding. Plk1 PBD binding of FITC phosphopeptide, fluorescence polarization. Potency, µM, inactives show max response, negative = inhibition, hits mostly inhibitors. hit rate 2.8% among 360,000. AID 720504; note: series mostly up to about 57 µM; % is set by controls: 0 for no effect and ±100 for the full control effect; nearly all actives have a fitted effect of over 65% in size
# BAZ2B inh = blocks human BAZ2B. AID 504333. Q9UIF8. AlphaScreen BAZ2B-H3K14Ac peptide displacement. Potency, µM (top dose mostly 114 µM), without a hit: at the highest dose activity change, negative = inhibition, actives largely listed as inhibitors. hit rate 4.4% among 360,000; note: % is set by controls: 0 for no effect and ±100 for the full control effect; nearly all actives have a fitted effect of over 60% in size
#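 In this displacement format the biotinylated H3(5-23) peptide acetylated at Lys14 serves as ligand at 50 nM, with BAZ2B at 50 nM in PBS pH 7.4 containing 0.01% Tween-20. Donor and acceptor beads are 10 ug/mL final.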
# VDR inhibitor = vitamin D3 receptor (human) inhibition; P11473; VDR-SRC2-3 peptide fluorescence polarization, 2 h; AID 504847; Potency, µM, inactives show max response, negative = inhibition, usual class: inhibitors; hit rate 0.93% among 400,000; note: % is set by controls: 0 for no effect and ±100 for the full control effect
#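 Compounds are added to VDR with labelled SRC2-3 coactivator peptide and held 2 h at room temperature. Inhibition of the VDR–peptide interaction is then read as a change in fluorescence polarization.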
# JMJD2A Tudor inh = blocks the human JMJD2A Tudor domain; O75164; AlphaScreen JMJD2A-Tudor / H3K4me3 peptide binding; Potency, µM (highest dose often 114 µM), inactives show at the highest dose activity change, negative = inhibition, actives largely listed as inhibitors; hit rate 4.4% among 390,000; note: % is set by controls: 0 for no effect and ±100 for the full control effect; nearly all actives have a fitted effect of over 50% in size
# Target sequence (O75164 whole entry, looked up, the tested form may be a part): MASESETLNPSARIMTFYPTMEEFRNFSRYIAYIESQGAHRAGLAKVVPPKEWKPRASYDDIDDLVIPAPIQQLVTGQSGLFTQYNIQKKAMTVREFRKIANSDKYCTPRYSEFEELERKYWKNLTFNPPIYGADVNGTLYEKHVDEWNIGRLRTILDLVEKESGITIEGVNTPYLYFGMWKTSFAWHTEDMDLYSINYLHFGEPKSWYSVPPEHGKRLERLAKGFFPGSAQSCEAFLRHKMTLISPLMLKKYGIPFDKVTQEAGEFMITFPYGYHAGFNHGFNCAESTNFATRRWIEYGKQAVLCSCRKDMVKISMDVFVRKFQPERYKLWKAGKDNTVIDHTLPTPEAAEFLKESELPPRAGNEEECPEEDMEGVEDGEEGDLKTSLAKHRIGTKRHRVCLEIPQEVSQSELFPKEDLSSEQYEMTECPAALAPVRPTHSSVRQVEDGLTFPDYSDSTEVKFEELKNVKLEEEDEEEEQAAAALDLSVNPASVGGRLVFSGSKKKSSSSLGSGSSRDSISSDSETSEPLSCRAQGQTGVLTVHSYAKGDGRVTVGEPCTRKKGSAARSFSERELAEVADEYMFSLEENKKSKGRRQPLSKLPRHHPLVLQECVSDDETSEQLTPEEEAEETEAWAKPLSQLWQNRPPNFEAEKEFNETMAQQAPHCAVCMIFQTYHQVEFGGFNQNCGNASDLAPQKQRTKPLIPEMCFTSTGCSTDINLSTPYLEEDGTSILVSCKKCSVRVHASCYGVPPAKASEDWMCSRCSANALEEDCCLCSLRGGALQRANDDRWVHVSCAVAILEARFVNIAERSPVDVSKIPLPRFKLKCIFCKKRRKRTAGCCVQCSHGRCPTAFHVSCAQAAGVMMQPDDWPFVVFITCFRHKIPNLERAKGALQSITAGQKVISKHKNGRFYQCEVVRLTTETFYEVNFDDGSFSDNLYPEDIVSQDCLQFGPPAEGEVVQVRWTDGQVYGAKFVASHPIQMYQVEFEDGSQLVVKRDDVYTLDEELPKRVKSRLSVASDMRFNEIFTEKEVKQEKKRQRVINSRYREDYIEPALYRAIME
# HP1b chromo inh = blocks HP1-beta chromodomain binding to methylated histone tails; hit rate 0.56% among 390,000; AlphaScreen HP1-beta / biotin-H3K9me3 peptide binding; AID 540317; Potency, µM (doses to about 114 µM), without a hit: at the highest dose activity change, negative = inhibition, usual class: inhibitors; note: nearly all actives have a fitted effect of over 70% in size
#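 Compound inhibition of the preformed complex between 50 nM HP1-beta and 50 nM biotinylated H3K9me3 peptide was read by AlphaScreen. Buffer was PBS pH 7.4 with 0.01% Tween-20. Incubations ran 30 min at room temperature, with 10 ug/mL donor/acceptor beads.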
# Numbers without * were called inactive; ? = inconclusive; nt = no result shown; [ ] = another dose, or the depositor's remark. In the library only some 11% were active in any assay of this set; here they are far more common. Calls come from the whole dose curve; as a rule, active = well fitted curve in the direction sought with a large enough effect; inconclusive = small, poorly fitted or top-dose-only effect, or another doubt; inactive = no such curve, though single readings can be large; an effect the other way counts as inactive or inconclusive. Potency is the fitted concentration of half-maximal effect.
SMILES,G9a inh,PLK1 PBD inh,BAZ2B inh,VDR inhibitor,JMJD2A Tudor inh,HP1b chromo inh
CCCC1OC(c2cc3c(cc2Cl)OCO3)OCC1CC (stereo not drawn),nt,-3%,nt,8%,88%,163%
CCCCn1c(N)c(N(CCOC)C(=O)c2ccc(-c3ccc(Cl)cc3)o2)c(=O)[nH]c1=O,11µM*,?,?,?,-14%,6%
COc1cccc(CN2c3ccccc3-c3nc(SCC(=O)Nc4cccc(C)c4)ncc3S2(=O)=O)c1,-1%[59 µM],nt,-1%,-24%,-20%,5%
COc1ccc(/C=C(/NC(=O)c2ccccc2)C(=O)NCCCn2ccnc2)cc1OC,14%,0%,-23%,7%,-3%,27%
CCCN1C/C(=C/c2ccc3c(c2)OCO3)C(=O)/C(=C/c2ccc3c(c2)OCO3)C1,?,-23%,50µM*,-10%,22µM*,?
CCN(CC)C(=O)c1ccc(S(=O)(=O)NCc2cccnc2)cc1,79µM*,2%,-1%,-1%,-16%,13%
COc1cc(-c2nc3ccccc3nc2-c2ccc(O)c(OC)c2)ccc1O,nt,4%,-9%,-8%,-29%,3%
NS(=O)(=O)c1ccc(N=Nc2ccc(O)c3ncccc23)cc1,50µM*,-6%,3.5µM*,-16%,20µM*,?
Cc1sc2nc(CSC(C)C(=O)NC3(C#N)CCCCC3)[nH]c(=O)c2c1C (stereo not drawn),45µM*,?,-11%,?,-3%,22%
O=S(=O)(c1ccc2ccccc2c1)N1CCN(Cc2ccccn2)CC1,?,-16%,79µM*,-9%,3.2µM*,-9%
Cc1onc(-c2ccccc2)c1C(=O)N/N=C/c1ccc([N+](=O)[O-])s1,-6%,-9%,?,-5%,?,-1%
CC(=O)N=c1sc2nc3ccccc3nc2n1N(C(C)=O)C(C)=O,?,?,50µM*,?,7.9µM*,?
OCCCn1c(CCNc2nc(-c3ccc(F)cc3)cs2)nc2cc(C(F)(F)F)ccc21,nt,-24%,nt,?,-35%,27%
CCOC(=O)CN(Cc1sccc1C)C(=O)Nc1ccc(OCC)cc1,7%[59 µM],-5%,-3%,?,-4%,13%
O=C(O)c1ccc(-c2nc(-c3ccc(Cl)c(Cl)c3)cs2)cc1,-34%,27µM*,-12%,-1%,-11%,40%
COc1ccc(C(CNC(=O)C(CCSC)NC(=O)c2ccccc2Cl)N2CCOCC2)cc1 (stereo not drawn),2%,-1%,-6%,3%,-6%,33%
O=C(COc1ccc(F)cc1)Nc1ccc(C(=O)OCc2cc(=O)n3nc(C4CC4)sc3n2)cc1,23%[59 µM],nt,-14%,8%,-21%,8%
Cc1ccc(-n2nc(C(=O)N(C)c3ccc(C)c(C)c3)c3c4ccccc4n(C)c3c2=O)cc1,-42%[59 µM],nt,nt,-17%,-28%,5%
O=C(Nc1nccs1)[C@@H]1CCCN1S(=O)(=O)c1ccccc1F,40µM*,-11%,7%,8%,1%,32%
CC1CN(c2nnc(-c3ccccc3)c3ccccc23)CC(C)O1 (stereo not drawn),3%,21µM*,-4%,-30%,?,-13%
O=C1c2ccccc2C(=O)N1C1CCCCC1,8%,-3%,-6%,-6%,-1%,83%
N=C1CCC(=N)c2c1c(O)c1ccccc1c2O,nt,?,14µM*,?,14µM*,20µM*
Cc1nc2c(C)cccn2c1/C(O)=C1\C(=O)C(=O)N(CCN(C)C)C1c1cccs1 (stereo not drawn),nt,-9%,nt,0%,0%,14%
CC(=O)Nc1ccc(NC(=O)COC(=O)c2cc(S(=O)(=O)N(C)C)ccc2N2CCCC2)cc1,?,-8%,3%,9%,-20%,4%
Cc1ccc(NC(=O)Nc2cccc(Cl)c2)c(C(=O)O)c1,-4%[59 µM],19µM*,-3%,?,?,13%
SMILES,G9a inh,PLK1 PBD inh,BAZ2B inh,VDR inhibitor,JMJD2A Tudor inh,HP1b chromo inh
CC(NNC(=S)N1CCN(c2ccccn2)CC1)c1nccc2ccccc12 (stereo not drawn),nt,-4%,nt,10%,20µM*,25µM*
COc1cc(C(C)=O)ccc1OCC(=O)N1CCc2ccccc2C1,2%,-6%,-1%,3%,-5%,8%
Cc1cc2nnc(SC3CCOC3=O)n2c2ccccc12 (stereo not drawn),10µM*,-5%,6%,7%,10µM*,15%
CC(C)(C)c1ccc(OCc2ccc(C(=O)N/N=C/c3ccc(O)c(O)c3)cc2)cc1,?,-8%,32µM*,-6%,?,?
Nn1c(Cc2ccccc2F)nnc1SCn1nnc2ccccc2c1=O,25µM*,?,10%,-7%,-13%,59%
O=C(COC(=O)c1c[nH]c(=O)[nH]c1=O)NCc1ccccc1,-28%[59 µM],-4%,-6%,-13%,-16%,18%
CCc1ccc(NC2=CC(=O)C(=O)c3ccccc32)cc1,4%[0.501 µM],-11%,50µM*,?,45µM*,?
CN(CC1CCCO1)S(=O)(=O)c1ccc(C(=O)Nc2nnc(-c3ccccc3)o2)cc1 (stereo not drawn),36%[59 µM],-23%,?,0%,-10%,43%
CCN(C(=O)CSc1nc(C)nc2sc(C)c(C)c12)c1ccc(F)cc1,-7%[12.7 µM],-11%,0%,-9%,-7%,34%
Cc1ccc(C)c(OCCC(=O)OCC(=O)Nc2ccc(N3CCOCC3)cc2)c1,?,3%,-12%,-9%,-5%,29%
Brc1cccc(CN2CCN(c3ncccn3)CC2)c1,10µM*,2%,?,10%,20µM*,?
COc1ccc(S(=O)(=O)n2cnc3ccccc32)cc1OC,71µM*,1%,-7%,-5%,14%,37%
c1ccc(-c2noc(-c3ccco3)n2)nc1,21%[59 µM],-19%,11%,-23%,10%[11.4 µM],-12%
